Records with an inconclusive call do not appear. Calls of active or inactive are those of the source. Unless noted, calls follow the shape of the dose curve; as a rule, active = well fitted curve in the direction sought with a large enough effect; inconclusive = small, poorly fitted or top-dose-only effect, or another doubt; inactive = no such curve, though single readings can be large; an effect the other way counts as inactive or inconclusive.
How the values were obtained:
[1] = molecular target: Beta-2 adrenergic receptor (Homo sapiens) (UniProt P07550); assay: qHTS validation assay of beta-arrestin-biased ligands of beta2-adrenergic receptor (AID 485366); also: 0% is about no effect
Chain of Beta-2 adrenergic receptor (Homo sapiens) (P07550 whole entry, looked up): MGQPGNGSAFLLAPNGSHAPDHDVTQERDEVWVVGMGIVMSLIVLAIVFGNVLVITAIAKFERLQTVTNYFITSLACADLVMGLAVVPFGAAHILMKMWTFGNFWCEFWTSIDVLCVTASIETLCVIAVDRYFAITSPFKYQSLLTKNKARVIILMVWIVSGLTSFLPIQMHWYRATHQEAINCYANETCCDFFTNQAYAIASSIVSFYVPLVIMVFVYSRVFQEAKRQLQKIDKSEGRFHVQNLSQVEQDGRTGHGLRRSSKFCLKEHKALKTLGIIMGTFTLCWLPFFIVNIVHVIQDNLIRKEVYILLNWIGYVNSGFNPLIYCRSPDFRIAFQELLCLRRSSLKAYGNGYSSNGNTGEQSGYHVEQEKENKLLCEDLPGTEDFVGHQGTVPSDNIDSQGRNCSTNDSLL
How it was run: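 Tango cells (recombinant beta2-AR with recombinant beta-arrestin; recruitment releases tTA driving luciferase) were treated with compounds titrated up to 46 microM for 18 hr at 37 degrees C. Luminescence gave %Activity, and concentration-response curves were curve-classified.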

[2] = molecular target: ATP-dependent 6-phosphofructokinase (Trypanosoma brucei brucei) (UniProt O15648); assay: qHTS Validation Assay to Find Inhibitors of T. brucei phosphofructokinase (AID 485368)
Chain of ATP-dependent 6-phosphofructokinase (Trypanosoma brucei brucei) (O15648 whole entry, looked up): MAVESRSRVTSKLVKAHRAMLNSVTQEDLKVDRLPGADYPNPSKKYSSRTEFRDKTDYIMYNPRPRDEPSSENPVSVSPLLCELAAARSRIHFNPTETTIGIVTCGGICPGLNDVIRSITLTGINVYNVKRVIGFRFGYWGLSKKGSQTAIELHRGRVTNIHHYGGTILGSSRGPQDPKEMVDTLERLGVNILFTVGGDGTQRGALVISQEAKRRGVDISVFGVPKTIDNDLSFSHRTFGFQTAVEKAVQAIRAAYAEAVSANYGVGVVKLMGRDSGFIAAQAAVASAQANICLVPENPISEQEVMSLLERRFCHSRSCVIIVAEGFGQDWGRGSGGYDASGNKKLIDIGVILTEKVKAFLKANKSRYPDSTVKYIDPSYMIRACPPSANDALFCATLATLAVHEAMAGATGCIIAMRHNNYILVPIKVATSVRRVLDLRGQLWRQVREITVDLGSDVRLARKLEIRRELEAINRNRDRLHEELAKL
How it was run: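 Compounds (up to 57 uM, titration series) were pinned into substrate buffer, then 1.25 nM PFK added; after 45 min at room temperature, ADP product was quantified by ADP-Glo luminescence and concentration-response curves fitted.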

[3] = molecular target: Thioredoxin reductase 1, cytoplasmic (Rattus norvegicus) (UniProt O89049); assay: qHTS Assay for Substrates of Mammalian Selenoprotein Thioredoxin Reductase 1 (TrxR1) (AID 488772);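 also: NADPH fluorescence in the first read after selenite addition and not the 8 min delta; series mostly up to about 57 µM; 0% is about no effect; a drop in NADPH fluorescence below the no-compound background marks a TrxR1 substrate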
Chain of Thioredoxin reductase 1, cytoplasmic (Rattus norvegicus) (O89049 whole entry, looked up): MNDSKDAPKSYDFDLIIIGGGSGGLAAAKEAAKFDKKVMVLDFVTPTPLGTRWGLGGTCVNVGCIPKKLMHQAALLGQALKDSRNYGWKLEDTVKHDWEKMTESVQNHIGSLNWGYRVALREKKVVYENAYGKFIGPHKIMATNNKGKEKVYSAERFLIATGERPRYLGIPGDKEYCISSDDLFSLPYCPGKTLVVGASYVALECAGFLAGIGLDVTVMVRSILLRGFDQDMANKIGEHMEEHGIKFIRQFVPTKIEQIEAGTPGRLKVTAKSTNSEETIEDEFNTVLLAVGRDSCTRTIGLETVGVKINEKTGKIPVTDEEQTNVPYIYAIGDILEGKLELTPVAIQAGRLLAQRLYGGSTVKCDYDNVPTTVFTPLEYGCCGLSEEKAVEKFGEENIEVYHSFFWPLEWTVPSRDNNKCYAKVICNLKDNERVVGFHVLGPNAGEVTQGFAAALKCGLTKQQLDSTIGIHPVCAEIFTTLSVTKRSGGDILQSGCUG
How it was run: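 Quantitative HTS in Tris-HCl buffer at pH 7.5 with EDTA and Tween-20, using rat TrxR1, 400 uM NADPH and 400 uM selenite (final). A fall in initial NADPH fluorescence relative to background marked substrate behaviour.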

[4] = molecular target: Thioredoxin reductase 1, cytoplasmic (Rattus norvegicus) (UniProt O89049); assay: qHTS Assay for Inhibitors of Mammalian Selenoprotein Thioredoxin Reductase 1 (TrxR1) (AID 488773); settings: Potency: inhibition;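 also: drop in NADPH fluorescence over an 8 min run after selenite addition; series mostly up to about 57 µM; % is scaled to controls: 0 for no effect and ±100 for the full control effect; nearly all actives have a fitted effect of over 40% in size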
How it was run: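 Steps: enzyme (90 nM) plus NADPH (400 uM final), 5 min at ~22 deg C; compound added, 15 min; selenite (400 uM final) added; fluorescence followed for 8 min. Concentration-response curves derived from the normalized delta values.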

[5] = molecular target: Flap endonuclease 1 (Homo sapiens) (UniProt P39748); assay: qHTS Validation Assay for the Inhibitors of Human Flap endonuclease 1 (FEN1) (AID 488816); also: % is scaled to controls: 0 for no effect and ±100 for the full control effect
Chain of Flap endonuclease 1 (Homo sapiens) (P39748 whole entry, looked up): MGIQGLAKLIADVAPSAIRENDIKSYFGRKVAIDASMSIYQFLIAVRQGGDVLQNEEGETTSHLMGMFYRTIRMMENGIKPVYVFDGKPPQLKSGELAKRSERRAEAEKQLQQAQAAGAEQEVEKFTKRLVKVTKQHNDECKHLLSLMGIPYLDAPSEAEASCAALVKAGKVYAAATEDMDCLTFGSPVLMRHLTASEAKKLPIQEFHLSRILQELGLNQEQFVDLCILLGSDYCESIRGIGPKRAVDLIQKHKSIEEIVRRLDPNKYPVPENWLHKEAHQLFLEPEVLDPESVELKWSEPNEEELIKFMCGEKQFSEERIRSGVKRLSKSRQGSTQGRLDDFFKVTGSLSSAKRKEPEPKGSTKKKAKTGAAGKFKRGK
How it was run: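 Readings taken at 0 and 15 min after starting the reaction with 50 nM (final) substrate supplied the signal. Compounds had first sat with 10 nM FEN1 reagent for 15 min at room temperature. Values come from Hill-equation concentration-response fits.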

[6] = molecular target: M-phase phosphoprotein 8 (Homo sapiens) (UniProt Q99549); assay: qHTS Validation Assay for Inhibitors for MPP8 Chromodomain Interactions with Methylated Histone Tails (AID 488949);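 also: 50 nM MPP8 with 50 nM peptide preformed then compounds added for 30 min; AlphaScreen signal from MPP8 chromodomain bound to biotinylated H3K9me3 peptide; top concentration of the series differs between compounds; % is scaled to controls: 0 for no effect and ±100 for the full control effect; nearly all actives have a fitted effect of over 55% in size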
Chain of M-phase phosphoprotein 8 (Homo sapiens) (Q99549 whole entry, looked up): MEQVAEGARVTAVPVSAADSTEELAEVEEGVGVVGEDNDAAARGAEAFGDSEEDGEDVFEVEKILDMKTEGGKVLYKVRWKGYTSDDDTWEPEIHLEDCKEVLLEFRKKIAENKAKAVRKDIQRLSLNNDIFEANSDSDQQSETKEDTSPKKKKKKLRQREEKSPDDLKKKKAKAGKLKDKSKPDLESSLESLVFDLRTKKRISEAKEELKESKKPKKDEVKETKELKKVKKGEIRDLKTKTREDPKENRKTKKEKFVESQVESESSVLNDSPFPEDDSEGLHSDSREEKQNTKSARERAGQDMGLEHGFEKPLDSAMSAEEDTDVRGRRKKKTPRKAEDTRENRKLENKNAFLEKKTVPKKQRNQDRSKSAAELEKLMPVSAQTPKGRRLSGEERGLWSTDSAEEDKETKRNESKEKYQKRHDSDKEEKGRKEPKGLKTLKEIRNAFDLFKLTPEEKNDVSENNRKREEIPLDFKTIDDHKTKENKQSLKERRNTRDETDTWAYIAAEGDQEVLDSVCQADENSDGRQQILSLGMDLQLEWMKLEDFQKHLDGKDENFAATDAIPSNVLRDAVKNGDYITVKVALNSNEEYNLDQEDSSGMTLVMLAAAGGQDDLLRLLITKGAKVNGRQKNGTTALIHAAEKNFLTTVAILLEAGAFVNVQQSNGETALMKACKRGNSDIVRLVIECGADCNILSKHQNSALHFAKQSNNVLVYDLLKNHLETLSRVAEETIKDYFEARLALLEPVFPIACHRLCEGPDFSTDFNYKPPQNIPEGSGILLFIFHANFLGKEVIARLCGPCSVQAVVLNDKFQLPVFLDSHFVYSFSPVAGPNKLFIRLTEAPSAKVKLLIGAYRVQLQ
How it was run: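 50 nM MPP8 + 50 nM b-H3K9me3 peptide, PBS pH 7.4/0.01% Tween-20, 30 min RT; + cpd 30 min RT; + AlphaScreen donor/Ni-chelate acceptor beads 10 ug/mL final, 30 min dark; luminescence read.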

[7] = molecular target: Chromobox protein homolog 1 (Homo sapiens) (UniProt P83916); assay: qHTS Validation Assay for Inhibitors of HP1-beta Chromodomain Interactions with Methylated Histone Tails (AID 488953); also: nearly all actives have a fitted effect of over 50% in size; also: potency is read from the fitted curve at half-maximal effect
Chain of Chromobox protein homolog 1 (Homo sapiens) (P83916 whole entry, looked up): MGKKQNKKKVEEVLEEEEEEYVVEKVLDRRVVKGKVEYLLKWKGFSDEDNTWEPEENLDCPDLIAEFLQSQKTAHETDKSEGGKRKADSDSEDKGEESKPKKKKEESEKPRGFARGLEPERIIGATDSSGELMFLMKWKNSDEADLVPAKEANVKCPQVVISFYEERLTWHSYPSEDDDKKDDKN
How it was run: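 HP1-beta (50 nM) preformed 30 min with biotinylated H3(1-18)K9me3 peptide (50 nM) in PBS pH 7.4, 0.01% Tween-20. Compounds added for 30 min at room temperature. Complex disruption read by AlphaScreen with streptavidin donor/nickel chelate acceptor beads (10 ug/mL each).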

[8] = molecular target: Methanococcus maripaludis chaperonin (MmCpn) (UniProt Q6LX38); assay: High-Throughput Screening for Modulators of Cytosolic Chaperonin Activity: MmCpn Primary Screen (AID 488978);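 also: 50 nM MmCpn enzyme hydrolysing 30 µM ATP at 37 °C; 0% is about no effect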
How it was run: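 Steps: chaperonin 50 nM final; add compound, 5 min RT; start with ATP, 30 uM final; hold 10 min at 37C; add ADP Transcreener HTRF reagent, 5 min; read ex 320, em 590 and 665 nm.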

[9] = molecular target: Thyrotropin receptor (Homo sapiens) (UniProt P16473); assay: qHTS Assay for Antagonists of the Thyroid Stimulating Hormone Receptor (AID 488980); also: series mostly up to about 58 µM; 0% is about no effect
Chain of Thyrotropin receptor (Homo sapiens) (P16473 whole entry, looked up): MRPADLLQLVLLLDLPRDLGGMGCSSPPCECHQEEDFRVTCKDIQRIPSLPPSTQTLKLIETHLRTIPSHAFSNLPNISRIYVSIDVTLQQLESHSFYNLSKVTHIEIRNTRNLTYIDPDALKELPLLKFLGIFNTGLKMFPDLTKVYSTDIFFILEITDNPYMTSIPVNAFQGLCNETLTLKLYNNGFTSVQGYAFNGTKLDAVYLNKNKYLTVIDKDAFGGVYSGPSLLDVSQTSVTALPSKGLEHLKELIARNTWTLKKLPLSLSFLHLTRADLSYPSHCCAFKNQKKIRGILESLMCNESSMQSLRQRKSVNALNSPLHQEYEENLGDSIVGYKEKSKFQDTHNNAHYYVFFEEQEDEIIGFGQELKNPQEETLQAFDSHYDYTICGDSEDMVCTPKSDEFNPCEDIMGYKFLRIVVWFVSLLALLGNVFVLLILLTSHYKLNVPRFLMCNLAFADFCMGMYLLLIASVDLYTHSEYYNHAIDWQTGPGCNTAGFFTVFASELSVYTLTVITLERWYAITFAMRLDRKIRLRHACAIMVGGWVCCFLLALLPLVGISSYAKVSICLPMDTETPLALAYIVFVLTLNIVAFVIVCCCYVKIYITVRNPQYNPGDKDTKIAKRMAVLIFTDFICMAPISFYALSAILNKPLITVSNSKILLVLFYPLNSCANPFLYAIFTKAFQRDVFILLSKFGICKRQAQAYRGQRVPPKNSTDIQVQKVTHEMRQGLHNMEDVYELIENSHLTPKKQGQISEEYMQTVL
How it was run: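 Readout is cAMP by HTRF competition between cellular cAMP and cAMP-d2 for a cryptate-labelled antibody. Antagonism was assessed in TSHR-transfected HEK293 cells stimulated with 4 nM TSH (EC80, final) in the presence of RO 20-1724.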

[10] = molecular target: D(1A) dopamine receptor (Homo sapiens) (UniProt P21728); assay: HTS Assay for Allosteric Agonists of the Human D1 Dopamine Receptor: Primary Screen for Agonists (AID 488981); also: 0% is about no effect
How it was run: (§1)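 Calcium flux in an inducible, force-coupled HEK293 Trex D1 line (overnight at 30 C): agonist mode is the 180 s kinetic read after compound; potentiator mode is the following 180 s read after dopamine at EC20.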

[11] = molecular target: D(1A) dopamine receptor (Homo sapiens) (UniProt P21728); assay: HTS Assay for Allosteric Agonists of the Human D1 Dopamine Receptor: Primary Screen for Potentiators (AID 488982); also: potency is read from the fitted curve at half-maximal effect
How it was run: as §1

[12] = molecular target: D(1A) dopamine receptor (Homo sapiens) (UniProt P21728); assay: HTS Assay for Allosteric Agonists of the Human D1 Dopamine Receptor: Primary Screen for Antagonists (AID 488983);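 also: calcium flux response to an EC80 dopamine challenge measured with no-wash dye; nearly all actives have a fitted effect of over 65% in size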; also: potency is read from the fitted curve at half-maximal effect
How it was run: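 Tetracycline-induced HEK293 T-REx D1 line, force-coupled to calcium flux, read with no-wash calcium dye. Compound added after 10 s baseline, read 180 s for agonism, then EC80 dopamine added and read a further 180 s.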

[13] = Validation screen for small molecules that induce genotoxicity in human embryonic kidney (HEK293T) cells expressing luciferase-tagged ELG1 (AID 493106); also: 0% is about no effect
How it was run: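 HEK293T cells expressing luciferase-tagged ELG1, 2,000 cells/well, exposed to compound 16 hr at 37 °C, 5% CO2. Luciferase read after ONE-Glo, 30 min at room temperature; increased signal indicates genetic stress.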

[14] = molecular target: Thyrotropin-releasing hormone receptor (Homo sapiens) (UniProt P34981); assay: qHTS for Small Molecule Agonists and Allosteric Enhancers of Human TRH Receptor: Validation Screen for Agonists (AID 493127;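 active = calcium activation more than 3 SD above the typical response in the agonist read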; also: 0% is about no effect); settings: TRH receptor agonist cell assay; at 2 µM; active compounds read high
Chain of Thyrotropin-releasing hormone receptor (Homo sapiens) (P34981 whole entry, looked up): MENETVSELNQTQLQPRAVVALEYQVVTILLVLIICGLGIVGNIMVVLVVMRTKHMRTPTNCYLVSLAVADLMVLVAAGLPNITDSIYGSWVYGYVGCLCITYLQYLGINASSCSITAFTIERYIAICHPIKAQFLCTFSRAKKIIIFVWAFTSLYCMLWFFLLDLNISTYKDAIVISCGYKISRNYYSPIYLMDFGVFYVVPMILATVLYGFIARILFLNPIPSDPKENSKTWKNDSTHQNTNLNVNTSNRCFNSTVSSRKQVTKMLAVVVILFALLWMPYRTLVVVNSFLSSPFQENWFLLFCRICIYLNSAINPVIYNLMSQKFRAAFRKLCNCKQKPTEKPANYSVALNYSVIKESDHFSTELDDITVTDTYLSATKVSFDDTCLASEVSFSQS
How it was run: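 TRHR cells loaded with fluo-8 calcium dye; FDSS kinetic fluorescence (Ex 480/Em 530) read at 1 s/cycle after 23 nL compound addition. Agonist-mode calcium response recorded before the 10 nM TRH (EC20) addition.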

[15] = Quantitative high throughput screen for delayed death inhibitors of the malarial parasite plastid, 48 hour incubation (AID 488752); also: % is scaled to controls: 0 for no effect and ±100 for the full control effect; nearly all actives have a fitted effect of over 65% in size
How it was run: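 Erythrocytes infected with firefly luciferase-expressing P. falciparum (2% hematocrit, 0.1% parasitemia) cultured with compound for 48 h at 37 C, 5% CO2, in RPMI 1640/0.5% Albumax. Growth inhibition read as loss of luminescence.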

[16] = molecular target: Transient receptor potential cation channel subfamily V member 1 (Homo sapiens) (UniProt Q8NER1); assay: HTS Assay for Compounds that Act as Enhancers of the Vanilloid Receptor 1 (AID 488979); also: 0% is about no effect
Chain of Transient receptor potential cation channel subfamily V member 1 (Homo sapiens) (Q8NER1 whole entry, looked up): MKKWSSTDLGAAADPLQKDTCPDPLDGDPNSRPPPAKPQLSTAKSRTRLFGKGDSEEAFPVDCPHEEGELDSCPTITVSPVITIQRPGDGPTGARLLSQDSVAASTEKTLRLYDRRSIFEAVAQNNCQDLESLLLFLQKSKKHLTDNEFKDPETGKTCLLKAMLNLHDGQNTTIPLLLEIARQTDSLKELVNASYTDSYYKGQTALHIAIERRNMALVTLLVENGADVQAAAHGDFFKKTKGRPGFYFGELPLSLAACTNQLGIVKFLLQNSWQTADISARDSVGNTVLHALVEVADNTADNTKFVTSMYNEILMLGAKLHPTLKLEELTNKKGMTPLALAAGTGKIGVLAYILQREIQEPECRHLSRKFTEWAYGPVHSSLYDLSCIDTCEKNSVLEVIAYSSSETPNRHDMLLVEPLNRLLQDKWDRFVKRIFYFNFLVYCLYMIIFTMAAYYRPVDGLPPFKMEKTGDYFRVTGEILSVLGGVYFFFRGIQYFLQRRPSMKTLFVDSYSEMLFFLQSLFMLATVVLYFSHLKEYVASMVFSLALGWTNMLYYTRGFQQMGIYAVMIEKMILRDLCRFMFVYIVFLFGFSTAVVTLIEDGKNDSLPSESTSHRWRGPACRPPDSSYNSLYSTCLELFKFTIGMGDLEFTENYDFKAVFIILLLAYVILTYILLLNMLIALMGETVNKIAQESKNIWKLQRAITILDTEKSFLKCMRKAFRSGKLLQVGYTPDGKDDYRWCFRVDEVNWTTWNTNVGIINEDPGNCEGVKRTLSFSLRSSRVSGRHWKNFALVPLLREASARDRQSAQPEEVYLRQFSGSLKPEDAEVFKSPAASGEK
How it was run: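 Calcium influx kinetics via Fluo-8 (480/520 nm) in TRPV1-expressing cells, 2000/well cultured overnight at 35.5C. Compound-alone read 3 min (agonist phase), followed by EC20 capsaicin challenge for 2 min (enhancer phase).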

[17] = molecular target: ATPase family AAA domain-containing protein 5 (Homo sapiens) (UniProt Q96QE3); assay: Validation screen for small molecules that inhibit ELG1-dependent DNA repair in human embryonic kidney (HEK293T) cells expressing luciferase-tagged ELG1 (AID 493107);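 also: cells co-treated with the DNA-damaging agent 5-fluorouridine alongside compound; series mostly up to about 46 µM; % is scaled to controls: 0 for no effect and ±100 for the full control effect; inhibitors lower the ELG1-luciferase luminescence signal; nearly all actives have a fitted effect of over 70% in size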
How it was run: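 HEK293T cells expressing luciferase-tagged ELG1, 2,000 per well, treated with 5-fluorouridine plus compound for 16 h at 37 C. ONE-Glo luminescence after 30 min at room temperature reports ELG1 reporter level.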

[18] = Quantitative high throughput screen for delayed death inhibitors of the malarial parasite plastid, 96 hour incubation (AID 488745); also: nearly all actives have a fitted effect of over 70% in size; also: potency is read from the fitted curve at half-maximal effect
How it was run: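 Luciferase-expressing P. falciparum in erythrocytes (2% hematocrit, 0.1% parasitemia) incubated with compound for 96 h at 37 C, 5% CO2, in RPMI 1640 with 0.5% Albumax. Growth inhibition read as decreased luminescence.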

[19] = molecular target: ATP-dependent 6-phosphofructokinase (Trypanosoma brucei brucei) (UniProt O15648); assay: qHTS Assay to Find Inhibitors of T. brucei phosphofructokinase: hit validation (AID 492961);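 also: luminescence reports ADP formed as PFK phosphorylates fructose-6-phosphate with ATP; series mostly up to about 51 µM; % is scaled to controls: 0 for no effect and ±100 for the full control effect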
How it was run: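 In this biochemical qHTS validation, titrated compounds were tested against 1.25 nM PFK with 0.1 mM ATP and 0.5 mM F6P. Percent activity came from controls lacking or containing enzyme.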

Fc1ccc(CN(C2=NCCN2)c2c(Cl)cccc2Cl)cc1
inactive: outcome [1] | Potency [2] | outcome [3] | Potency [4] | Potency [5] | Potency [6] | Potency [7] | outcome [8] | outcome [9] | Potency [10] | Potency [11] | Potency [12] | Potency [13] | activation [14] 1.31%

COc1ccc(C(=O)NCc2cccnc2)cc1C(=O)NCc1cccnc1
inactive: outcome [1] | Potency [2] | Potency [15] | outcome [3] | Potency [4] | Potency [5] | Potency [6] | Potency [7] | outcome [8] | outcome [16] | outcome [9] | Potency [10] | Potency [12] | Potency [13] | Potency [17] | activation [14] 0.938%

c1ccc(C(NCc2cccnc2)(c2ccccc2)c2ccccc2)cc1
active: Potency [11] 4.11 µM
inactive: outcome [1] | Potency [2] | outcome [3] | Potency [4] | Potency [5] | Potency [6] | Potency [7] | outcome [8] | Potency [10] | Potency [13]

CCCn1c(=O)c2[nH]c(C3CCCC3)nc2n(CCC)c1=O
inactive: outcome [1] | Potency [2] | Potency [15] | outcome [3] | Potency [4] | Potency [5] | Potency [6] | Potency [7] | outcome [8] | outcome [16] | outcome [9] | Potency [10] | Potency [12] | Potency [13] | activation [14] -3.88%

O=c1[nH]c2ccccc2c2ccccc12
inactive: outcome [1] | Potency [2] | Potency [15] | outcome [3] | Potency [4] | Potency [5] | Potency [6] | Potency [7] | outcome [16] | outcome [9] | Potency [10] | Potency [11] | Potency [13] | Potency [17] | activation [14] -4.5%

CN1CCC2(CCN3CCc4c(oc5ccccc45)C3C2)N(C)C1=O (stereo unspecified)
active: Potency [12] 10 µM
inactive: outcome [1] | Potency [2] | Potency [18] | outcome [3] | Potency [4] | Potency [6] | Potency [7] | outcome [8] | outcome [16] | outcome [9] | Potency [11] | Potency [13] | activation [14] 0.25%

CCCCOc1cc(CC2CNC(=O)N2)ccc1OC (stereo unspecified)
inactive: outcome [1] | Potency [2] | outcome [3] | Potency [4] | Potency [5] | Potency [6] | Potency [7] | outcome [8] | outcome [16] | outcome [9] | Potency [10] | Potency [12] | Potency [13] | Potency [17] | activation [14] 0.75%

CN1C2CCC1CC(OC(c1ccccc1)c1ccccc1)C2 (stereo unspecified)
active: Potency [18] 8.28 µM
inactive: outcome [1] | Potency [2] | outcome [3] | Potency [4] | Potency [5] | Potency [7] | outcome [8] | outcome [9] | Potency [10] | Potency [11] | Potency [12] | outcome [19] | Potency [13] | Potency [17] | activation [14] 1.5%

CCCC[C@@]1(C2CCCC2)Cc2cc(OCC(=O)O)c(Cl)c(Cl)c2C1=O
inactive: outcome [1] | Potency [2] | Potency [18] | Potency [4] | Potency [5] | Potency [6] | outcome [8] | outcome [16] | outcome [9] | Potency [10] | Potency [11] | Potency [12] | Potency [13] | Potency [17] | activation [14] 1.19%

O=C(O)/C=C/c1ccc(O)c(O)c1
inactive: outcome [1] | Potency [2] | Potency [15] | outcome [3] | Potency [4] | Potency [6] | outcome [8] | outcome [16] | outcome [9] | Potency [10] | Potency [11] | Potency [12] | Potency [13] | Potency [17] | activation [14] 0.25%

N=C(N)SCCc1cnc[nH]1
inactive: outcome [1] | Potency [2] | Potency [18] | outcome [3] | Potency [4] | Potency [5] | outcome [8] | outcome [16] | outcome [9] | Potency [10] | Potency [12] | Potency [13] | activation [14] -0.375%

O=c1[nH]c(=S)[nH]c(-c2ccccc2)c1Cc1c(O)ccc2ccccc12
active: Potency [7] 44.7 µM
inactive: outcome [1] | Potency [2] | outcome [3] | Potency [4] | Potency [5] | Potency [6] | outcome [8] | Potency [10] | Potency [11] | Potency [12] | Potency [13] | Potency [17]

CC(=O)NCCc1c[nH]c2ccc(O)cc12
inactive: outcome [1] | Potency [2] | Potency [18] | outcome [3] | Potency [7] | outcome [8] | outcome [16] | outcome [9] | Potency [10] | Potency [11] | Potency [12] | Potency [13] | Potency [17] | activation [14] 1.31%

Nc1ncnc2c1nc(Sc1ccc(Cl)cc1)n2[C@H]1OC2COP(=O)(O)O[C@@H]2C1O (stereo partly specified)
inactive: outcome [1] | Potency [2] | outcome [3] | Potency [4] | Potency [5] | Potency [6] | Potency [7] | outcome [8] | Potency [10] | Potency [11] | Potency [12] | Potency [17]

COc1ccccc1N1CCN(CCN(C(=O)c2ccc(F)cc2)c2ccccn2)CC1
inactive: outcome [1] | Potency [2] | Potency [18] | outcome [3] | Potency [4] | Potency [5] | outcome [8] | outcome [16] | outcome [9] | Potency [10] | Potency [11] | Potency [13] | activation [14] 0.312%

— PubChem BioAssay (NCATS)
